Measurements: ChEMBL document CHEMBL4513216, “Probing the Open Global Health Chemical Diversity Library for Multistage-Active Starting Points for Next-Generation Antimalarials” (ACS Infect Dis, 2020)
Hit rate of the full screen: of about 69,000 compounds, about 8,600 (12%) showed an effect of 50% or more. This is one part of a sample in which strong results are shown more often than they occur.

test system: Plasmodium berghei; experiment: Screen against P. berghei liver stage (PbLuc), transformed with Luciferase, at 10uM; format: functional, HepG2; conditions: tested at 10 uM

In order of rising INHIBITION:
1. O=C([C@@H]1CC[C@@H]2[C@@H](CCN2Cc2cccs2)O1)N1CCCCO1  -75.3%
2. O=C(Nc1ccc(-c2csnn2)cc1)N1CC[C@H](O)C1  -73.4%
3. Cc1nc(CN(C)C2CCN(CCCc3ccccc3)C2)no1 (stereo unspecified)  -61.4%
4. Cc1noc(C)c1-c1nc(NCCN(C)C)ncc1-c1cnccn1  -56.2%
5. CC(C)C1CN(C(=O)c2ccn(C)c(=O)c2)c2ccccc2N1 (stereo unspecified)  -36.7%
6. Cc1cc(C(=O)N(CC(C)C)CC(O)c2ccc(F)cc2)[nH]n1 (stereo unspecified)  -36.4%
7. CCCOC(=O)N1CCC(c2nnc(Cn3cccn3)n2C2CC2)CC1  -35.9%
8. CCN(C)CC1CCN(C(=O)Nc2ccc(-c3csnn3)cc2)C1 (stereo unspecified)  -32.3%
9. Cc1ccc(-c2nc(CN3CCn4c(C)nnc4C3)cs2)o1  -31.8%
10. COc1cc(N2CC[C@@H](OC)[C@@H]2Cc2ccccc2)ncn1  -30%
11. Cc1cc(C)n(CC2CCCN2Cc2ncc(C(C)(C)C)o2)n1 (stereo unspecified)  -25.6%
12. Cc1nc(C)n(CC2CCCN2CCc2ccncc2)n1 (stereo unspecified)  -21.985%
13. Cc1oc(C(=O)O)cc1S(=O)(=O)Nc1ccc(Cl)cc1F  -20.2%
14. Cc1ccsc1CN1CC[C@H]2O[C@H](C(=O)N3CCCO3)CC[C@H]21  -18.4%
15. COCc1nn(C)c2c1CCN(Cc1cnn(C)c1)C2  -17.1%
16. Cc1nn(C)c(C)c1C1CCCN1C(=O)CCCNc1ncccn1 (stereo unspecified)  -16%
17. CS(=O)(=O)NCc1cn2c(n1)CN(Cc1cccnc1)CC2  -12.2%
18. COc1ccc(C[C@H]2CN(C(=O)c3ccc(C)nc3)CC[C@@H]2OC)cc1  -12.2%
19. Cc1nc(C)n(CC2CCCCN2Cc2nnc(-c3ccco3)o2)n1 (stereo unspecified)  -9.07%
20. CCCSCC(=O)N1C[C@@H]2CC[C@H]1CN(c1ncccn1)C2  -4.37%
21. Cc1nc(C)n(CC2CCCN(Cc3nnc(-c4ccco4)o3)C2)n1 (stereo unspecified)  -0.79%
22. COCCc1noc(CN2CCCC2Cn2nc(C)cc2C)n1 (stereo unspecified)  1.75%
23. Cc1ccc(N2CC[C@H]3O[C@@H](C(=O)N4CCCCO4)CC[C@H]32)nn1  3.69%
24. COC(=O)c1ccccc1C(=O)N(CCN(C)C)Cc1sccc1C  8.03%
25. CN(C)C(=O)[C@@H]1CCO[C@@H]2CCN(c3ncccn3)C[C@@H]21  8.85%
26. COC(=O)C1=C(C)N=C2SCC(=O)N2C1c1cn(C)nc1C (stereo unspecified)  12.6%
27. CSc1ccccc1NC(=O)C1CN(C(=O)c2ccc3c(c2)OCO3)C1  12.7%
28. CCC(C)NC(=O)c1cc(S(N)(=O)=O)c(Br)s1 (stereo unspecified)  14%
29. Cc1ccsc1CN(CCN(C)C)C(=O)c1ccccc1C#N  14.6%
30. CN(C)CCN(Cc1ccccc1)C(=O)C1=NNC(=O)CC1  18%
31. O=C(Cc1ccccc1)NCCNS(=O)(=O)C1CCCCC1  18.2%
32. COCCc1noc(CN2CCCCC2Cn2nc(C)cc2C)n1 (stereo unspecified)  18.4%
33. c1cc(CN2CCCn3cnc(COCC4CC4)c3C2)ccn1  18.5%
34. CC(=O)Nc1ccc(Oc2cc(C)nc(C3CCNCC3)c2)cc1  19.15%
35. CN(CCCNC(=O)C1CCCN(C(N)=O)C1)S(C)(=O)=O (stereo unspecified)  19.8%
36. Cc1cc(C(=O)N2CCO[C@H]3[C@H](OCCN(C)C)CC[C@@H]32)c(C)[nH]1  24.3%
37. O=C(Cc1cccc(F)c1)NCCNS(=O)(=O)C1CCCC1  25.3%
38. COc1ccc(C[C@H]2CN(C(=O)c3ncccn3)CC[C@@H]2OC)cc1  27.2%
39. CC(=O)N1CCCC1CCc1ccnc(-c2cncnc2)c1 (stereo unspecified)  27.45%
40. CCOC(=O)c1cccc(N2CCCC3(CCC(=O)N(C4CC4)C3)C2)n1 (stereo unspecified)  28.7%
41. N#Cc1ccc(CNCCc2cc(F)cc3c2OCOC3)cc1  28.8%
42. O=C(c1ccc(O)nc1)N1CCC(Nc2cccnn2)CC1  29.4%
43. Cc1nc(C)n(CC2CCCN2Cc2nc(-c3ccco3)no2)n1 (stereo unspecified)  29.645%
44. Cc1nc(C)n(CC2CCCCN2Cc2ncc(C(C)(C)C)o2)n1 (stereo unspecified)  31%
45. Fc1cc(Cl)cnc1N1CCCC(c2nccn2Cc2ccncc2)C1 (stereo unspecified)  31.4%
46. c1coc(-c2noc(CN3CCCC3Cn3cncn3)n2)c1 (stereo unspecified)  31.8%
47. COCCCN(Cc1ccccn1)S(=O)(=O)N(C)C  32.8%
48. O=C(Cn1cc(-c2ccccc2)ncc1=O)Nc1nc(C2CC2)n[nH]1  33.7%
49. COc1ccc(C[C@H]2CN(C(=O)c3ccncc3)CC[C@@H]2OC)cc1  34.1%
50. O=C(N[C@H]1COC[C@@H]1N1CCCC1)c1csc(-c2cccs2)n1  34.2%
51. Cc1nc(C)n(CC2CCCN2CC(=O)NCCc2cccs2)n1 (stereo unspecified)  43.6%
52. Cc1ccc(N2CC[C@H]3O[C@H](C(=O)N4CCCCO4)CC[C@H]32)nn1  46.4%
53. CN(C)CCN(Cc1ccsc1)C(=O)C1=NNC(=O)CC1  49%
54. Cc1nc(C)n(CC2CCCN2Cc2nnc(-c3ccco3)o2)n1 (stereo unspecified)  50%
55. Cc1nc(C)n(CC2CCCN2CCc2cccs2)n1 (stereo unspecified)  52%
56. O=C(Cc1ccc(F)cc1)NCCNS(=O)(=O)C1CCCC1  54.9%
57. COc1ccc(C[C@H]2CN(c3cc(OC)ncn3)CC[C@@H]2OC)cc1  55.5%
58. CCOCC1CCN(C(=O)Nc2ccc(-c3csnn3)cc2)C1 (stereo unspecified)  60%
59. Cc1nc(C)n(CC2CCCN2Cc2ncc(C(C)(C)C)o2)n1 (stereo unspecified)  63.5%
60. COCCc1noc(CN2CCCC2Cn2nc(C)nc2C)n1 (stereo unspecified)  64.8%
61. Cc1ccc(CN2CC[C@H]3O[C@@H](C(=O)N4CCCO4)CC[C@H]32)s1  66.9%
62. Cc1ccsc1CN(CCN(C)C)C(=O)C1=NNC(=O)CC1  67.2%
63. Cc1ccsc1CN(CCN(C)C)C(=O)c1cc2ccccc2[nH]1  71%
64. COc1ccc(C[C@H]2CN(c3cc(OC)ncn3)CC[C@H]2OC)cc1  74.8%
65. CC(C)(C)CC1CCCN1Cc1nc(-c2ccco2)no1 (stereo unspecified)  76.2%
66. Cc1ccc(N2CC[C@H]3O[C@@H](C(=O)N4CCCO4)CC[C@H]32)nn1  92.1%
